High-throughput results from PubChem.
PI5P4K alpha inh: qHTS for Inhibitors of phosphatidylinositol 5-phosphate 4-kinase (PI5P4K); Phosphatidylinositol 5-phosphate 4-kinase type-2 alpha (Homo sapiens), P48426; PI5P4Kalpha enzyme, ADP-Glo luminescence, 60 min; hits give low values; max response, %; 330,000 compounds, 1.2% hits; AID 652105, 2013; active = max response of -50% or lower; inconclusive = between -30% and -50%; inactive = -30% or higher; also: value at the top dose of about 77 µM; % is scaled to controls: 0 for no effect and ±100 for the full control effect
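Quantitative HTS of the MLSMR library against PI5P4Kalpha with substrate. ATP added last at 5 microM final; room temperature, 60 minutes. Remaining ATP depleted, ADP converted and read as luminescence.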
JMJD2A Tudor inh: qHTS Assay for Inhibitors of JMJD2A-Tudor Domain. 390,000 compounds, 4.4% hits. Lysine-specific demethylase 4A (Homo sapiens), O75164. Potency, µM (top dose mostly 114 µM), without a hit: at the top dose activity change, negative = inhibition, hits mostly inhibitors. AlphaScreen JMJD2A-Tudor / H3K4me3 peptide binding; also: potency is read from the fitted curve at half-maximal effect; % is scaled to controls: 0 for no effect and ±100 for the full control effect; nearly all actives have a fitted effect of over 50% in size
BAZ2B inh: qHTS Assay for Inhibitors of BAZ2B; AlphaScreen BAZ2B-H3K14Ac peptide displacement; Potency, µM (doses to about 114 µM), for inactives: at the highest dose activity change, negative = inhibition, actives largely listed as inhibitors; Bromodomain adjacent to zinc finger domain protein 2B (Homo sapiens), Q9UIF8; 360,000 compounds, 4.4% hits; AID 504333, 2011; also: potency is read from the fitted curve at half-maximal effect; % is scaled to controls: 0 for no effect and ±100 for the full control effect; nearly all actives have a fitted effect of over 60% in size
Target sequence (Q9UIF8 whole entry, looked up, the tested form may be a part): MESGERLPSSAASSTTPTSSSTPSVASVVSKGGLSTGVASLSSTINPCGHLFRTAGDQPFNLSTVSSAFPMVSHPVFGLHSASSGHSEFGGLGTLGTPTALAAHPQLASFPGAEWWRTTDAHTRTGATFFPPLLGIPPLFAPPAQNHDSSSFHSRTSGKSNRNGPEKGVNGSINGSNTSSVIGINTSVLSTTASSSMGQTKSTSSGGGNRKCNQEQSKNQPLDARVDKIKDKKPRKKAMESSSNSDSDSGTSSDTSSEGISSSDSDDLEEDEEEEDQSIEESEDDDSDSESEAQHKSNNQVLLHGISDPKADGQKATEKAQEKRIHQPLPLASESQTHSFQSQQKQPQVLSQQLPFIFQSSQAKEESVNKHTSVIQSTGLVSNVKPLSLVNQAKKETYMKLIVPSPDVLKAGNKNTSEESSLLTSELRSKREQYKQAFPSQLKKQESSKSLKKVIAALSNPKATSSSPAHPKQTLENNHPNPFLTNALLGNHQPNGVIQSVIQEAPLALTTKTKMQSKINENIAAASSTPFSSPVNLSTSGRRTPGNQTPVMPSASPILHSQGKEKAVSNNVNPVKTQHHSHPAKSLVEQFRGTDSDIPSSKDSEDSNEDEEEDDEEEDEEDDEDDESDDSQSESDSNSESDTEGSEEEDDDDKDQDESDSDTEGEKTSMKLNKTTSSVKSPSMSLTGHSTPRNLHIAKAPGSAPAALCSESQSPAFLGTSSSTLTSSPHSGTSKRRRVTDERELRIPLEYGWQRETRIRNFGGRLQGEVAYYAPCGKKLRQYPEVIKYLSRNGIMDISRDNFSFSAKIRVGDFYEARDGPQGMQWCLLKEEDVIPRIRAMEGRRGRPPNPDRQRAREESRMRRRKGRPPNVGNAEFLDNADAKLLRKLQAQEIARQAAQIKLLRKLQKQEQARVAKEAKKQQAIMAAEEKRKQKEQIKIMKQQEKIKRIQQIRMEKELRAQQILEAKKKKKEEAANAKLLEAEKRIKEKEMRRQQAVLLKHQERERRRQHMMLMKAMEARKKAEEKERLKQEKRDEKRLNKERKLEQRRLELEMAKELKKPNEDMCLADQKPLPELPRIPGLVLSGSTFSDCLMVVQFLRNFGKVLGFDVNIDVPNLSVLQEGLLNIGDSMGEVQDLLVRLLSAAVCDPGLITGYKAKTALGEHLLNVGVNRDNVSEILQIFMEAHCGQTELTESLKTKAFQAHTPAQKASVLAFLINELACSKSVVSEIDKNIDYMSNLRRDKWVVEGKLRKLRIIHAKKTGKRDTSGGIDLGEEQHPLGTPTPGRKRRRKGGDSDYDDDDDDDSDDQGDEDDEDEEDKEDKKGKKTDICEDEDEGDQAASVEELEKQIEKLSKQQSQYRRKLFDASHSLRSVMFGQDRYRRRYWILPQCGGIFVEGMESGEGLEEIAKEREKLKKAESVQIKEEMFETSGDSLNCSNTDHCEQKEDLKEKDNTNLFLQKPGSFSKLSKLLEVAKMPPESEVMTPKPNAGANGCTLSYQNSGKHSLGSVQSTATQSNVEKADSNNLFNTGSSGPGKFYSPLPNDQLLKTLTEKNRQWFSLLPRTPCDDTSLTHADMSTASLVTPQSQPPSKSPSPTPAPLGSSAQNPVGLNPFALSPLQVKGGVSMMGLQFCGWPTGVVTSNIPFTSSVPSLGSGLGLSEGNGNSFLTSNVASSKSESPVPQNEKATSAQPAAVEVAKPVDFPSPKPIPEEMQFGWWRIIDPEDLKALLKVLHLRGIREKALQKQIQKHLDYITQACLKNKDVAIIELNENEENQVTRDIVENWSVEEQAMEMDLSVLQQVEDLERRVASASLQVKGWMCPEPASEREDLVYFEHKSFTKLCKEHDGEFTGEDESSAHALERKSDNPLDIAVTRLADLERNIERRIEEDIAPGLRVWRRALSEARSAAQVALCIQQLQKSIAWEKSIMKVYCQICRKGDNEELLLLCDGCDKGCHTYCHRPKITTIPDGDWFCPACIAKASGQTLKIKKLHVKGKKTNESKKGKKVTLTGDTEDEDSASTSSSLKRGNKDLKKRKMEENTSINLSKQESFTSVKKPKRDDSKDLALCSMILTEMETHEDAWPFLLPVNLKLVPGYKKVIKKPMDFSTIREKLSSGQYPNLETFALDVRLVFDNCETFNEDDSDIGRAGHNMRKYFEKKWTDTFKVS
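Multi-concentration screen (max 110 uM) measuring displacement of acetylated histone H3 peptide from BAZ2B by AlphaScreen, using 50 nM protein, 50 nM peptide and 10 ug/mL streptavidin donor plus Ni-chelate acceptor beads.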
G9a block: qHTS Assay for Inhibitors of Histone Lysine Methyltransferase G9a | Histone-lysine N-methyltransferase EHMT2 (Homo sapiens), Q96KQ7 | G9a H3K9 monomethylation, AlphaScreen, 2 h | Potency, µM (series often up to 102 µM), without a hit: at the highest dose activity, negative = inhibition, usual class: inhibitors | 350,000 compounds, 8.8% hits; also: potency is read from the fitted curve at half-maximal effect; % is scaled to controls: 0 for no effect and ±100 for the full control effect; nearly all actives have a fitted effect of over 75% in size
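G9a (20 nM) preincubated 15 min RT with compounds, then 500 nM biotinylated H3K9 peptide and 20 uM SAM added; 2 h RT reaction. Monomethyl-H3K9 product detected by AlphaScreen with anti-H3K9me1 antibody, streptavidin donor and anti-rabbit IgG acceptor beads.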
PLK1 PBD block: qHTS for Inhibitors of PLK1-PDB (polo-like kinase 1 - polo-box domain): Primary Screen | 360,000 compounds, 2.8% hits | Potency, µM, for inactives: max response, negative = inhibition, hits mostly inhibitors | AID 720504, 2013 | Plk1 PBD binding of FITC phosphopeptide, fluorescence polarization; also: potency is read from the fitted curve at half-maximal effect; series mostly up to about 57 µM; % is scaled to controls: 0 for no effect and ±100 for the full control effect; nearly all actives have a fitted effect of over 65% in size
HP1b binding inh: HTS for Inhibitors of HP1-beta Chromodomain Interactions with Methylated Histone Tails; Chromobox protein homolog 1 (Homo sapiens), P83916; AlphaScreen HP1-beta / biotin-H3K9me3 peptide binding; Potency, µM (titrated, usually from 114 µM), inactives show at the highest dose activity change, negative = inhibition, actives largely listed as inhibitors; 390,000 compounds, 0.56% hits; also: potency is read from the fitted curve at half-maximal effect; nearly all actives have a fitted effect of over 70% in size
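Compound inhibition of the preformed complex between 50 nM HP1-beta and 50 nM biotinylated H3K9me3 peptide was read by AlphaScreen. Buffer was PBS pH 7.4 with 0.01% Tween-20. Incubations ran 30 min at room temperature, with 10 ug/mL donor/acceptor beads.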
The depositor's hits bear a star; ? = inconclusive; . = no result shown; ! = a repeat was not active; [ ] = remark or other dose. Shown are actives, neighbours in structure and some others; about 12% of the full set was active somewhere. Unless noted, calls follow the shape of the dose curve; as a rule, active = well fitted curve in the direction sought with a large enough effect; inconclusive = small, poorly fitted or top-dose-only effect, or another doubt; inactive = no such curve, though single readings can be large; an effect the other way counts as inactive or inconclusive.

SMILES	PI5P4K alpha inh	JMJD2A Tudor inh	BAZ2B inh	G9a block	PLK1 PBD block	HP1b binding inh
Cc1ccc(N2C(=O)NC(=O)/C(=C\c3cnc(-c4ccccc4)nc3)C2=O)cc1	?	?	1%	?	8.4µM*	-19%
C[N+]1(C)C2CC[C@H]1CC(OC(=O)[C@@H](CO)c1ccccc1)C2 (stereo partly specified)	.	.	.	-3%[59 µM]	.	.
Cc1ccc(OCC(=O)N2CCN(Cc3ccc4c(c3)OCO4)CC2)cc1C	2	-15%	?	-8%[12.7 µM]	2%	16%
CN1CCC[C@@H]1c1cccnc1	.	.	.	-43%[59 µM]	.	.
COc1ccc2c(c1)c(=O)c(C(=O)c1ccc(Cl)cc1)cn2CC(=O)Nc1ccc2c(c1)OCCO2	.	-3%	-1%	19%[59 µM]	.	52%
NC(=O)C1=CN(C2OC(COP(=O)(O)OP(=O)(O)OC[C@H]3O[C@@H](n4cnc5c(N)ncnc54)[C@H](OP(=O)(O)O)[C@H]3O)C(O)C2O)C=CC1 (stereo partly specified)	.	.	.	8%	.	.
COc1ccccc1CNCCc1cccc(Cl)c1	-3	.	.	.	-5%	.
O=C(O[C@@H]1Cc2c(O)cc(O)cc2O[C@@H]1c1cc(O)c(O)c(O)c1)c1cc(O)c(O)c(O)c1	.	.	8.9µM*	1.8µM*	.	.
Fc1ccc(CNCCc2ccc3c(c2)OCO3)cc1	2	56µM*	?	50µM*	-4%	7%
COc1cc(CN2CCc3nc(N4CCN(c5ccccn5)CC4)ncc3C2)cc(OC)c1OC	.	79µM*	50µM*	?	.	?
CCCCc1ccc(NC(=O)c2ccc3c(c2)CCN3S(=O)(=O)CC)cc1	.	?	?	?	.	-1%
CCCOc1ccc(C2SCC(=O)Nc3c2c(C)nn3-c2cccc(C)c2)cc1OC (stereo unspecified)	.	-33%	-29%	-34%[59 µM]	.	12%
O=C1CCCCC1	-3	-7%	10%	15%[0.501 µM]	-1%	50%
Cc1ccc2c(c1)C1CN(C)CCC1N2C(=O)Nc1ccc(Cl)cc1 (stereo unspecified)	.	-13%	6%	-3%	-8%	45%
Cc1ccc(-n2c(/C=C/c3cccc4ccccc34)nc3ccccc3c2=O)cc1	.	6%	12%	20%[59 µM]	.	23%
Cc1ccccc1-n1c(O)c(/C=C2/C(c3ccccc3)=Nc3ccccc32)c(=O)[nH]c1=O	-19	?	?	?	6.7µM*	?
COc1cccc(C2SCC(=O)Nc3c2c(C)nn3-c2ccc(C)c(Cl)c2)c1OC (stereo unspecified)	.	3%	2%	-25%[59 µM]	.	66%
CCOc1ccccc1NC(=O)CCn1cccc1	3	-17%	.	?	-11%	8%
O=C1NC(=O)N(Cc2cccs2)C(=O)/C1=C/c1ccc(N2CCOCC2)cc1	-52*	-34%	?	?	3µM*	24%
COc1cc2c(cc1OC)-c1c(OC)c(OC)c(OC)c3ccnc(c13)C2=O	0	?	28µM*	?	-18%	-1%
COC(=O)C1=C(c2ccc3ccccc3c2)C[C@@H]2CC[C@H]1N2C	-3	-20%	-5%	21%[0.501 µM]	-15%	18%
N#Cc1cc2c(nc1SCC(=O)Nc1ccc(F)c(Cl)c1)C1CCN2CC1	.	-13%	-5%	-6%[59 µM]	.	16%
COc1cccc(CN2CCN(C(=O)Cc3ccccc3OC)CC2)c1	1	-5%	-10%	.	-8%	30%
N#CC1=C(N)Oc2c(c(=O)oc3ccccc23)C1c1ccc([N+](=O)[O-])o1 (stereo unspecified)	-8	-35%	?	.	21µM*	-10%
CC/C(=N\Nc1cccc2ccccc12)c1c(O)[nH]c(=O)[nH]c1=O	?	79µM*	?	1.6µM*	-9%	-14%
SMILES	PI5P4K alpha inh	JMJD2A Tudor inh	BAZ2B inh	G9a block	PLK1 PBD block	HP1b binding inh
Cc1c(N=Nc2c(O)n(C)c(=O)n(C)c2=O)c(=O)n(-c2ccccc2)n1C	4	-30%	35µM*	?	2%	26%
Cc1cccnc1	-2	-8%	17%	0%[0.501 µM]	-1%	56%
CCOc1ccc(CCNC(=O)c2cc3c(-c4ccc(OC)c(OC)c4)nn(C)c3s2)cc1OCC	.	?	.	?	.	9%
CCCCCCCCCCCCCCCC[N+](C)(C)C	-3	-1%	6%	8.9µM*!	-25%	52%
CN(C)S(=O)(=O)c1cccc(C(=O)N2CCC(C(=O)O)(c3ccccc3)CC2)c1	3	-15%	2%	-19%	-17%	50%
COP(=S)(OC)SCN1C(=O)c2ccccc2C1=O	?	-14%	-6%	16µM*	21µM*	15%
C=CCn1c(-c2ccc([N+](=O)[O-])cc2)n[nH]c1=S	-21	8.9µM*	-4%	5.6µM*	-12%	6%
COc1ccc(CN2CCN(C(=O)Cc3ccccc3)CC2)cc1Br	-6	25µM*	?	.	1%	?
C[C@@H]1O[C@H](O[C@H]2C[C@@H](O)[C@@]3(CO)[C@H]4[C@@H](O)C[C@]5(C)[C@@H](C6=CC(=O)OC6)CC[C@]5(O)[C@H]4CC[C@]3(O)C2)[C@@H](O)[C@H](O)[C@@H]1O	.	.	.	24%[21.5 µM]	.	.
COc1cc(CN2CCc3nc(N4CCN(c5ncccn5)CC4)ncc3C2)cc(OC)c1OC	.	50µM*	45µM*	?	.	-14%
O=C(COc1ccc(Br)cc1)N1CCN(Cc2ccncc2)CC1	9	1µM*	-3%	18µM*	-15%	?
CCC(=O)Nc1ccccc1-c1nc2ccccc2n(C(CC)C(=O)Nc2cccc(Cl)c2)c1=O (stereo unspecified)	.	2%	-4%	?	.	29%
Cc1noc(C)c1C(=O)N1CCC2(CCCN(CC(C)C)C2)CC1	.	.	.	7%[12.7 µM]	.	.
CCOC(=O)C1CCCN(Cc2ccc(-c3ccccc3)cc2)C1 (stereo unspecified)	1	28µM*	?	.	-5%	-27%
COc1cc(/C=C2\C(=O)NC(=O)N(CCc3ccc(F)cc3)C2=O)ccc1O	-78*	-10%	0%	40µM*	0.75µM*	32%
Cc1ccc(-n2c(/C=C/c3cccs3)nc3ccccc3c2=O)cc1C	.	-31%	-30%	-27%[59 µM]	.	3%
